rCAG binder-1 – binds r(CAG) RNA repeats; r(CAG) RNA repeat, TO-PRO-1 dye displacement fluorescence; inhibition, % at 3 µM; 370,000 tested, 1.3% active; AID 651821;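 active = inhibition above the plate cutoff, the mean of all test compounds on that plate plus 3 SD, cut at about 35% in these data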;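 note: 0% = DMSO alone and 100% = 100 µM mitoxantrone as full dye displacement; higher means more dye released from RNA so lower well fluorescence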
Myeloid diff 2 – myeloid differentiation induction | ER-HoxA9 myeloid progenitors, lysozyme-GFP differentiation, flow cytometry | calls only at 10 µM | 360,000 tested, 1% active | AID 624256;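 active = normalized GFP-positive differentiation at or above the plate's own cutoff, the solvent-only control mean plus 3 SD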;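 note: cells exposed to compound for four days before flow analysis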
MPTP inh – inhibitors of mitochondrial permeability transition pore. isolated mouse mitochondria, Ca2+ swelling absorbance, 30 min. inhibition, % at 10 µM. AID 602449. 360,000 tested, 1.4% active;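 active = inhibition of 50% or more, scaled per plate between neutral and stimulator controls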;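 note: 0% = DMSO wells given calcium and 100% = 1 mM EGTA wells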
FAS-TE inh – inhibitors of human fatty acid synthase thioesterase domain; inhibition, % at 15 µM; 360,000 tested, 0.67% active; recombinant FAS-TE, OMFH fluorogenic substrate, fluorescence endpoint;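 active = compounds whose normalised, plate-corrected inhibition of enzyme fluorescence in the single-dose primary screen is 50% or more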;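 note: 0% = DMSO with enzyme and 100% = substrate without enzyme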
GRIN3A LBD mod – NR3A (human) ligand-binding domain modulation; Tm shift relative to glycine control, % at 25 µM; 340,000 tested, 2.5% active; AID 1259313; NR3A LBD differential scanning fluorimetry, Tm shift; 0% = protein alone, 100% = glycine-bound protein;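 active = melting temperature shift of at least 10% of the positive control shift, at one fixed dose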
Rh123 counter – Rhodamine 123 counter-screen of mitochondrial pore hits | isolated mitochondria, membrane potential, Rhodamine 123 fluorescence | shares compounds with MPTP inh | inhibition, % at 10 µM | 5,000 tested, 78% active; in the data active = inhibition above about 22%;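 note: 0% = DMSO vehicle and 100% = positive control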
MPTP swell DR – MPTP inhibition, dose response swelling confirmation; shares compounds with MPTP inh; isolated mitochondria swelling, absorbance; IC50, µM; 780 tested, 58% active; AID 651561; in the data active = IC50 below about 20 µM
MPTP cs DR – active in counter-screen for permeability transition pore inhibitors; isolated mitochondria counterscreen, fluorescence read-out; AID 651564; 780 tested, 49% active; IC50, µM; shares compounds with MPTP inh; in the data active = IC50 below about 80 µM
rCAG bind conf – r(CAG) RNA repeat binding, confirmation | AID 652065 | inhibition, % at 3 µM | shares compounds with rCAG binder-1 | 4,300 tested, 70% active | TO-PRO-1 dye displacement fluorescence;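 active = inhibition above a per-plate cutoff, the mean inhibition of sample wells plus 3 SD, cut at about 35% in these data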;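 note: loss of TO-PRO-1 fluorescence as compound displaces dye from 1x1 AA loop RNA; 0% = DMSO only wells and 100% = 100 µM mitoxantrone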
DNA CAG counter – disrupts DNA CAG TO-PRO-1 complex, flagging rCAG hits; shares compounds with rCAG binder-1; d(CAG) DNA oligo TO-PRO-1 dye displacement, fluorescence; AID 652068; inhibition, % at 3 µM; 4,300 tested, 94% active;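 active = inhibition above its plate's cutoff, the mean test-well inhibition plus 3 SD, cut at about 4.8% in these data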;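 note: 0% = DNA dye mix with DMSO and 100% = 100 µM mitoxantrone; hits displace the dye from DNA and so lower well fluorescence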
DNA CAG DR – DNA CAG dye complex inhibition, dose response counter-screen; AID 686960; shares compounds with rCAG binder-1; 250 tested, 20% active; DNA CAG/GTC duplex TO-PRO-1 dye displacement fluorescence; IC50, µM; in the data active = IC50 below about 10 µM
dCAG DNA bind – inhibits DNA CAG/GTC TO-PRO-1 complex, rCAG binder counter-screen. shares compounds with rCAG binder-1. d(CAG) DNA duplex TO-PRO-1 dye displacement, fluorescence. IC50, µM. 30 tested, 80% active
rCAG binder-2 – r(CAG) repeat RNA binding, TO-PRO-1 displacement; 30 tested, 100% active; IC50, µM; r(CAG) RNA TO-PRO-1 dye displacement, fluorescence; shares compounds with rCAG binder-1
* hit, by the source's call; i = inactive; u = inconclusive; x = no result given. This is a sample that favours compounds with a hit; in the whole collection about 5.7% have one here. Unless noted, the rule behind the calls is not given here.

SMILES	rCAG binder-1	Myeloid diff 2	MPTP inh	FAS-TE inh	GRIN3A LBD mod	Rh123 counter	rCAG bind conf	DNA CAG counter	others
CC(C)CCNC(=O)CCc1nnc(COc2ccccc2)o1	-7	i	0	-4	-1	x	x	x
CCN1Cc2nnn(Cc3ccccc3)c2-c2cc(F)ccc2S1(=O)=O	1	x	x	x	x	x	x	x
CCSc1nsc(NC(=O)Nc2cccc(F)c2)n1	63*	i	98*	11	32*	80*	16	17*
CCOc1ccc(S(=O)(=O)N2CN3CCN(C3)C2)cc1	-5	i	1	-3	0	x	x	x
CCN(CC)S(=O)(=O)c1ccc(N2CCOCC2)c(NC(=O)c2ccccc2)c1	-2	i	0	2	0	x	x	x
CN(C)S(=O)(=O)c1cccc(NC(=S)NNC(=O)c2cc3ccccc3cc2O)c1	87*	i	52*	11	22*	48*	86*	56*
Cc1ccc(NC(=S)NNC(=O)c2cccc([N+](=O)[O-])c2)cc1Cl	73*	i	79*	38	12*	65*	70*	24*
COc1cccc(NC(=O)Nc2nc(SC(C)(C)C)ns2)c1	74*	i	93*	14	40*	77*	41*	32*
O=C(CSC1=NS(=O)(=O)c2cc(Cl)ccc2N1)Nc1cccc(F)c1	60*	i	62*	1	19*	56*	42*	12*
COC(=O)C1=C(C)N(Cc2cccc(C(F)(F)F)c2)C(=NCc2ccccc2C(F)(F)F)NC1c1ccc(Cl)cc1 (centres undefined)	3	x	x	x	x	x	x	x
O=C(Nc1cccc([N+](=O)[O-])c1)c1ccncc1	1	i	-2	-6	1	x	x	x
O=C(NCCO)C(=O)c1c(-c2ccc(Cl)cc2)cc2ccccn12	2	i	2	-3	-4	x	x	x
Brc1ccc(N/N=C(/N=Nc2nn[nH]n2)c2ccccc2)cc1	95*	i	85*	40	4	30*	92*	67*
Cc1nn(-c2ccccc2)c(Cl)c1/C=C1\SC(=S)NC1=O	65*	x	54*	21	-5	66*	64*	18*
COc1ccccc1NC(=O)c1cc2cc(Br)ccc2cc1O	71*	i	80*	25	32*	28*	49*	25*
N#C/C(=N\Nc1cccc(Cl)c1)C(=O)c1ccccc1	73*	i	96*	1	3	80*	44*	11*
COc1ccc(NC(=O)Nc2nc3ccccc3s2)cc1	48*	i	64*	9	28*	81*	15	18*
Nn1c(SCc2ccc([N+](=O)[O-])cc2)nc2ccccc2c1=O	-3	i	1	32	-4	x	x	x
COc1cccc(N2C(=NC(=O)C3CCCO3)SC3CS(=O)(=O)CC32)c1 (centres undefined)	0	i	0	-5	0	x	x	x
O=C(NCc1ccco1)c1ccccc1NS(=O)(=O)c1ccc(Br)s1	44*	i	71*	-1	-4	81*	48*	16*
CCN(CC)C(=O)CSc1nc(-c2ccccc2)ccc1C#N	-1	i	-1	1	-1	x	x	x
O=C(COc1ccccc1/C=C1\SC(=S)NC1=O)Nc1ccc(F)cc1	39*	i	61*	16	14*	78*	71*	32*	DNA CAG DR=i;dCAG DNA bind=2.8*;rCAG binder-2=1.1*
O=C(N/N=C/c1cc([N+](=O)[O-])ccc1O)NC12CC3CC(CC(C3)C1)C2	63*	i	74*	-1	8	44*	36*	9.5*
C#CCN(Cc1ccco1)C(=O)c1nnc2c3cc(OC)ccc3n(S(=O)(=O)c3ccc(OC)cc3)c2n1	15	x	x	x	x	x	x	x
Cc1ccc2nc(-c3cccc(SC4CCCCC4)c3)c(NCc3ccccc3)n2c1	-2	u	12	18	-28	x	x	x
SMILES	rCAG binder-1	Myeloid diff 2	MPTP inh	FAS-TE inh	GRIN3A LBD mod	Rh123 counter	rCAG bind conf	DNA CAG counter	others
C/C=C/c1ccc(OCC(=O)OCc2csc(Nc3ccc(C)cc3)n2)c(OC)c1	1	i	-5	21	-4	x	x	x
O=C(Nc1ccc([N+](=O)[O-])cc1)Nc1nc(-c2ccc(Cl)s2)cs1	51*	i	91*	-4	416*	87*	68*	48*
O=C1NC(c2cc(Cl)cc([N+](=O)[O-])c2O)Nc2ccccc21 (centres undefined)	35*	i	88*	3	14*	10	80*	45*	MPTP swell DR=i;MPTP cs DR=11*
CC(Oc1ccccc1)C(=O)Nc1ccc(S(=O)(=O)Nc2nccs2)cc1 (centres undefined)	10	i	0	-4	0	x	x	x
CCN1C[C@@H]2[C@@H]3C(=O)N(Cc4ccccc4)C(=O)[C@@H]3[C@](CC)(C1=O)N2C(=O)c1ccc(Cl)cc1	-5	x	x	x	x	x	x	x
O=C1S/C(=C\c2ccc(O)c([N+](=O)[O-])c2)C(=O)N1c1ccccc1Cl	48*	i	59*	18	2	71*	44*	11*
CCOc1ccc(S(=O)(=O)NCCN2CCOCC2)c2ccccc12	1	i	2	-7	1	x	x	x
Cc1ccc(C2=NCCn3nc4cc(C(F)(F)F)ccc4c32)cc1	2	i	0	2	7	x	x	x
COc1ccc(CN(C)S(=O)(=O)c2nnc(NC(=O)c3cccc(F)c3)s2)cc1	41*	i	54*	8	7	81*	64*	25*
CC(/C=C1\SC(=S)N(NS(=O)(=O)c2ccc(C)cc2)C1=O)=C\c1ccccc1	62*	i	54*	35	-6	41*	87*	60*
N#C/C(=N\Nc1ccc(Cl)cc1)C(=O)c1ccsc1	47*	i	72*	4	9	90*	40*	8.1*

Compound activity (PubChem BioAssay)
